High-throughput results: PubChem BioAssay, several laboratories
Efa HMGR inh = blocks class II HMG-CoA reductase of Enterococcus faecalis; inhibition, % at 10 µM; purified E. faecalis HMGR, NADPH absorbance 340 nm kinetic; actives 0.41% (n = 190,000);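 active = inhibition above a set limit, the median over all tested compounds plus 3 SD, cut at about 9.5% in these data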;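 note: enzyme runs in reverse so mevalonate oxidation gives rising NADPH absorbance; 0% = complete reaction with DMSO and 100% = background rate lacking mevalonate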
PHOSPHO1 inh = PHOSPHO1 (human) inhibition. recombinant PHOSPHO1, absorbance phosphatase assay. inhibition, % at 13.3 µM. actives 1.1% (n = 290,000); in the data active = inhibition above about 60%
PABP1 MLLE inh = inhibitors of microRNA-mediated deadenylation, human PABP1 MLLE binding; actives 0.36% (n = 360,000); inhibition, % at 20 µM; P11940; AID 588489; GST-MLLE / FITC-PAM2 fluorescence polarization; in the data active = inhibition above about 35%, passing the limit was not always enough;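 note: plate controls were DMSO wells with GST-MLLE for no effect and wells lacking GST-MLLE protein for full effect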
eIF4H inh = inhibitors of RNA binding by human eIF4H. inhibition, % at 35 µM. eIF4H fluorescence polarization binding assay. actives 0.94% (n = 290,000). Q15056;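 note: calls also rest on retests at 20 µM and on dose response follow-up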
PABP polyA inh = PABP-poly(A) binding inhibition; PABP-poly(A) RNA binding, fluorescence polarization; AID 2014; actives 1% (n = 290,000); calls only at 35 µM;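 note: calls also rest on retests at 20 µM and on dose response follow-up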
Starred values were filed as active, the others as inactive; i = inactive; ? = inconclusive; nt = no result given; + = active, no number; ! = not confirmed by another sample. Most compounds without a hit are left out; they make up all but 2.4% or so of the library. Unless noted, the rule behind the calls is not given here.

SMILES	Efa HMGR inh	PHOSPHO1 inh	PABP1 MLLE inh	eIF4H inh	PABP polyA inh
CCO/C(=C/c1sc2ccc(OC)cc2[n+]1CCCS(=O)(=O)[O-])CC	-1	32	27	-4	i
Fc1cccc(CN2CCN(c3nc4nonc4nc3NC3CC3)CC2)c1	-2	56	12	90*	+
CS(=O)(=O)/C(C#N)=C/c1cccn1S(=O)(=O)c1ccccc1	nt	5	-2	-8	i
COc1ccccc1NS(=O)(=O)c1ccc(C)c(C(=O)NCC2(N(C)C)CCCCC2)c1	nt	nt	12	nt	nt
O=C(Nc1cccc(Cl)c1N1CCCCC1)c1ccc(N2CCOCC2)c([N+](=O)[O-])c1	-6	1	-4	+	+
Cn1c(=O)oc2cc(S(=O)(=O)NCc3cccnc3)ccc21	nt	8	2	65	+
CC(/C=N\Nc1nnc2c(n1)[nH]c1c(C)cccc12)=C\c1ccco1	13*	23	5	-2	i
Cc1ccc(C(=O)O)cc1N1C(=O)c2cccc3c([N+](=O)[O-])ccc(c23)C1=O	nt	19	21	101*	+
O=C(Nc1nccs1)c1ccc(COc2c(F)c(F)cc(F)c2F)cc1	nt	nt	10	3	i
CC(=O)N1CCN(S(=O)(=O)c2ccc3c(c2)CCC(=O)N3)CC1	nt	nt	7	nt	nt
Cc1cc(C)c(C(=O)NNC(=O)c2cccnc2)c(C)c1	nt	12	7	-1	i
CCCC1(CCC)NC(=O)N(CC(=O)Nc2ccc3c(c2)OCCO3)C1=O	nt	nt	-4	nt	nt
CCC1(C)NC(=O)N(CC(=O)Nc2sc3c(c2C(=O)OC)CCCCC3)C1=O (configuration not stated)	-1	9	19	-7	i
Cc1cc(O)c(C=O)c2c1C(=O)Oc1c(CO)c(O)c3c(c1O2)C(O)OC3=O (configuration not stated)	-5	44	24	108*	+
COc1ccc(NC(=O)c2ccc(Cl)nc2)cc1S(=O)(=O)N1CCOCC1	nt	nt	5	nt	nt
O=C(O)C(=Cc1cccc([N+](=O)[O-])c1)c1ccc(Cl)cc1	nt	nt	-7	nt	nt
Cc1cccc(NC2SC(=O)NC2=O)c1 (configuration not stated)	4	-9	52*	6	i
Cc1cc(=O)c2ccc3ccccc3c2[nH]1	1	6	4	-9	i
COc1cccc(-c2nc(CS(=O)(=O)CC(=O)NC3CCCCC3C)c(C)o2)c1 (configuration not stated)	nt	12	5	-3	i
COc1ccc(Cl)cc1NC(=S)Nc1cccc(C)c1	-2	29	22	4	i
CC(C)CN(C(=O)COC(=O)c1ccc2c(c1)NC(=O)CS2)C1CCS(=O)(=O)C1 (configuration not stated)	-4	24	55*	4	i
OCCC1CN(Cc2cccs2)CCN1Cc1ccccc1 (configuration not stated)	15*	19	9	0	i
Cc1ccccc1C(=O)NC(=S)Nc1ccc(Cc2ccncc2)cc1	-2	-15	25	-8	i
CCOc1cc(C(=O)CSc2nnc(CNc3ccc(Cl)cc3)o2)ccc1NC(=O)CC	-9	84*	-46	-2	i
CCOC(=O)N1CCc2c(sc3c2C(=O)NC(c2ccccc2)N3)C1 (configuration not stated)	4	66*	7	5	i
SMILES	Efa HMGR inh	PHOSPHO1 inh	PABP1 MLLE inh	eIF4H inh	PABP polyA inh
CC1=NN(c2ccc(C(=O)O)cc2)C(=O)/C1=C/c1ccc(-c2ccccc2F)o1	nt	38	33	28	i
O=C(O)c1csc(-n2nc(-c3ccccc3)cc2C(F)(F)F)n1	9	50	2	11	i
Cn1cnnc1SCCNS(=O)(=O)c1cccc([N+](=O)[O-])c1	nt	13	6	-5	i
CN1CCN(c2ncnc3c2ncn3[C@H]2CN(C)C[C@@H](CO)O2)CC1	nt	nt	0	nt	nt
COCCn1c(C)cc(C2=NNC(=Nc3ccccc3)SC2)c1C	-5	102*	3	0	i
Cc1cc(C)n2nc3nc4c(cc3c2n1)CCCC4	-4	98*	123	32	i
O=C(O)c1ccc(CSc2n[nH]c(-c3ccco3)n2)cc1	1	-20	23	77*	+
O=C1CC(c2ccccc2)Cc2nc(N3CCc4ccccc4C3)ncc21 (configuration not stated)	-3	12	56*	-10	i
Cc1ccc(S(=O)(=O)/C(C#N)=C/c2c(N3CCN(Cc4ccccc4)CC3)nc3ccccn3c2=O)cc1	nt	29	13	?	+
COCCn1c(=N)c(C(=O)NCc2ccco2)cc2c(=O)n3cc(C)ccc3nc21	17*	-8	69*	107*	i
Cc1ccc(CN2CCN(/N=C/c3ccc(C(=O)O)cc3)CC2)cc1	-6	-38	1	85*	i
CCOCc1cnc(C)nc1NCC(=O)c1c(C)[nH]c2ccc(OC)cc12	-10	64*	-102	+	+
COc1ccc([N+](=O)[O-])cc1NCc1ccccc1C	-3	60*	6	-4	i
N#Cc1ccc(CN2CCN(C(=O)Cn3nc(C(N)=O)c4ccccc4c3=O)CC2)cc1	nt	16	-65	-4	i
COc1ccc(CCNC(=O)c2cc3c(=O)n4ccccc4nc3n(Cc3ccco3)c2=N)cc1OC	nt	22	-2	87*	i
CCOc1cccc(N)c1	nt	nt	-3	nt	nt
CCOC(=O)c1ccc(NC(=O)CN2CCN(C(=O)c3ccco3)CC2)cc1	nt	75*	-7	-2	i
O=C(NCc1ccco1)c1cnc2ccccn2c1=O	4	8	19	-2	i
COc1cccc(C(=O)Nc2ccc(C3CC3(Cl)Cl)cc2)c1 (configuration not stated)	-5	29	-5	+	i
Cc1cc(OCC(=O)Nc2cccnc2)c2c(C)cc(=O)oc2c1	nt	38	-4	-4	i
Cc1cc(C(=O)CSc2nnc(Nc3ccccc3)s2)c(C)n1CC1CCCO1 (configuration not stated)	-3	90*	-33	-6	i
Nc1nnc(-c2ccccc2)c(-c2ccccc2)n1	-6	11	-7	-12	i
COCCCn1c(=NC(C)=O)c(C#N)cc2c(=O)n3cccc(C)c3nc21	nt	-10	3	107*	+
COc1cccc(Nc2ncccc2C(=O)NCc2ccccc2)c1	1	10	-3	85*	+
